Experimental data published in PubChem BioAssay (Tox21).
Results filed as inconclusive are left out. The source made the active and inactive calls. Unless noted, the call rests on the fitted dose curve; in most records, active means well fitted curve in the direction sought with a large enough effect in the repeat runs; inconclusive means weak or mixed curves; inactive means no such curve, though single readings can be large; an effect the other way counts as inactive or inconclusive.

How the values were obtained:
[1] = qHTS assay to identify aromatase inhibitors - cell viability counter screen (AID 743084);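 further: cells stimulated with testosterone during compound exposure; nearly all actives have a fitted effect of over 55% in size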
[2] = target: Aryl hydrocarbon receptor (Homo sapiens) (UniProt P35869); test: qHTS assay to identify small molecule that activate the aryl hydrocarbon receptor (AhR) signaling pathway (AID 743085); further: nearly all actives have a fitted effect of over 15% in size; further: potency means the concentration at half of the fitted maximal effect;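 on activation: HG2L7.5c1 human HepG2 liver cells with stably integrated DRE-driven firefly reporter; series mostly up to about 70 µM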
Aryl hydrocarbon receptor (Homo sapiens), sequence (P35869 whole entry, looked up): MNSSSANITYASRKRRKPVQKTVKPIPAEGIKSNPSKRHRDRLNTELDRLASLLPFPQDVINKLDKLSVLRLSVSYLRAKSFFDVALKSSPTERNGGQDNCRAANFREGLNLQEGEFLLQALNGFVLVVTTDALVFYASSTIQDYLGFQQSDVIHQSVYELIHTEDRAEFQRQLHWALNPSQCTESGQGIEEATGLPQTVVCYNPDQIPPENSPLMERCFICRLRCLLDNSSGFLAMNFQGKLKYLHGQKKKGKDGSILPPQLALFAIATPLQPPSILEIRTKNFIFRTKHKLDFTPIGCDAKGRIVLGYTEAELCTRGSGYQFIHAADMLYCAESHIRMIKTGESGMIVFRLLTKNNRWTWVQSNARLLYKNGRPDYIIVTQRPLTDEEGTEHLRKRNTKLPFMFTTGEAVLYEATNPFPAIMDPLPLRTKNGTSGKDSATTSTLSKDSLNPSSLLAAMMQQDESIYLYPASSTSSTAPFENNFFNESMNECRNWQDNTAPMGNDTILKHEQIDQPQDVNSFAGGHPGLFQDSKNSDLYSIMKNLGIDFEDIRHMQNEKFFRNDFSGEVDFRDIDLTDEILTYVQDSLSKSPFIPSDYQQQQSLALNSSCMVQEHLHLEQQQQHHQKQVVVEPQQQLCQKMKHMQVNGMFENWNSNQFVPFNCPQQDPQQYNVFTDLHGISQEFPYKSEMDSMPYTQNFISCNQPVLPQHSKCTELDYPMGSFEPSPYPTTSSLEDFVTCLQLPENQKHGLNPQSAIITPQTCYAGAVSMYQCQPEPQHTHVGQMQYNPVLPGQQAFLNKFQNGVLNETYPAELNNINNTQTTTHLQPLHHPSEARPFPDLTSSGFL
How it was run: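 A multiplexed format paired cell viability (CellTiter-Fluor fluorescence) with AhR-dependent luciferase output (ONE-Glo luminescence) in the same wells of HepG2 DRE-luc cells after 24 h compound exposure at 37C.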

[3] = qHTS assay to identify small molecule that activate the aryl hydrocarbon receptor (AhR) signaling pathway - cell viability counter screen (AID 743086);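 further: HepG2 liver cells carrying the AhR DRE luciferase reporter; series mostly up to about 70 µM; nearly all actives have a fitted effect of over 45% in size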
How it was run: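 Cytotoxicity counter screen: CellTiter-Fluor signal (30 min, 37 C) in 4000 HepG2 cells/well carrying the DRE-luciferase reporter, following 24 h compound exposure at 37 C.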

[4] = target: Peroxisome proliferator-activated receptor gamma (Homo sapiens) (UniProt P37231); test: qHTS assay to identify small molecule agonists of the peroxisome proliferator-activated receptor gamma (PPARg) signaling pathway (AID 743094; active means well fitted activation curve with a large enough effect in the signal ratio in the repeat runs, not every such curve was filed as active; the % refers to the signal ratio)
Peroxisome proliferator-activated receptor gamma (Homo sapiens), sequence (P37231 whole entry, looked up): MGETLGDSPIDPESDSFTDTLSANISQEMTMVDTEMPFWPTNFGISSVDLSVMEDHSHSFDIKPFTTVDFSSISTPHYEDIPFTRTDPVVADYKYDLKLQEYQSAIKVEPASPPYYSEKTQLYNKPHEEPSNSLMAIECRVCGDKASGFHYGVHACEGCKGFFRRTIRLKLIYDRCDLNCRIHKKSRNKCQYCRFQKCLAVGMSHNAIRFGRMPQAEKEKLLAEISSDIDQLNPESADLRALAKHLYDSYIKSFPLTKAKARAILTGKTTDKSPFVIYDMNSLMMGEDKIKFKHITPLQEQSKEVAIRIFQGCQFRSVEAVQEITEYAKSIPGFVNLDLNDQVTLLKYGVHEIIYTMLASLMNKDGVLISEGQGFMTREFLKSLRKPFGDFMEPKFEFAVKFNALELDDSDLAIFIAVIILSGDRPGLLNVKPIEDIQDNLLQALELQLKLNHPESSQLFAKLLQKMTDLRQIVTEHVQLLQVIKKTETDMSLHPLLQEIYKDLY
How it was run: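 Cells from the PPARg UAS-bla HEK293H line are plated and incubated 5 h at 37C. Compounds in DMSO are pinned in and left 17 h at 37C. LiveBLAzer B/G substrate is then added for 1 h at room temperature before fluorescence is measured.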

[5] = target: Peroxisome proliferator-activated receptor gamma (Homo sapiens) (UniProt P37231); test: qHTS assay to identify small molecule antagonists of the peroxisome proliferator-activated receptor gamma (PPARg) signaling pathway (AID 743191; calls by dose curve; further: series mostly up to about 63 µM; nearly all actives have a fitted effect of over 30% in size)
How it was run: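 Beta-lactamase reporter under UAS control in HEK293H PPARg-bla cells; compound treatment 17 h at 37C. Read-out: fluorescence intensity after 1 h room-temperature incubation with LiveBLAzer B/G FRET substrate.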

[6] = qHTS assay to identify small molecule antagonists of the peroxisome proliferator-activated receptor gamma (PPARg) signaling pathway - cell viability counter screen (AID 743194); settings: Potency: co-treated with 50 nM rosiglitazone; further: nearly all actives have a fitted effect of over 55% in size
How it was run: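 Viability was measured as CellTiter-Glo luminescence in GeneBLAzer PPARg UAS-bla HEK293H cells. These cells had been exposed 17 h at 37 C to compounds together with rosiglitazone at 50 nM final, with the beta-lactamase readout taken in the same wells.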

[7] = qHTS assay for small molecule agonists of the antioxidant response element (ARE) signaling pathway - cell viability counter screen (AID 743203; calls by dose curve; further: nearly all actives have a fitted effect of over 55% in size)
How it was run: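 Cytotoxicity was tested in parallel with the ARE reporter screen. ARE-bla HepG2 cells were exposed to compounds for 16 hrs, and viability was taken from CellTiter-Glo luminescence.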

[8] = qHTS assay for small molecule activators of the heat shock response signaling pathway - cell viability counter screen (AID 743209); further: nearly all actives have a fitted effect of over 50% in size
How it was run: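 Cytotoxicity counter screen run in parallel with the HSE beta-lactamase reporter, using the same wells. HeLa HSE-bla cells received compound for 5 h at 37 C; ATP-based CellTiter-Glo luminescence was measured after 30 min at room temperature.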

[9] = qHTS assay for small molecule activators of the heat shock response signaling pathway (AID 743210; active means well fitted activation curve with a large enough effect in the signal ratio in the repeat runs, with a control signal flat, not every such curve was filed as active; the % refers to the signal ratio;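 further: HeLa cells with beta-lactamase reporter driven by heat shock elements; series mostly up to about 63 µM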)
How it was run: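 Fluorescence from a cleaved B/G FRET substrate (2.5 h, room temp) reports HSE-driven beta-lactamase in HeLa cells treated 5 h at 37 C with DMSO-dissolved compounds.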

[10] = qHTS assay to identify small molecule agonists of the peroxisome proliferator-activated receptor delta (PPARd) signaling pathway - cell viability counter screen (AID 743211); further: nearly all actives have a fitted effect of over 55% in size
How it was run: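 Tox21 library compounds, delivered in DMSO, were incubated 17 h with PPARd-bla HEK293H cells; cytotoxicity was taken from CellTiter-Glo luminescence read 30 min after reagent addition.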

[11] = target: Peroxisome proliferator-activated receptor delta (Homo sapiens) (UniProt Q03181); test: qHTS assay to identify small molecule agonists of the peroxisome proliferator-activated receptor delta (PPARd) signaling pathway (AID 743212; calls by dose curve)
Peroxisome proliferator-activated receptor delta (Homo sapiens), sequence (Q03181 whole entry, looked up): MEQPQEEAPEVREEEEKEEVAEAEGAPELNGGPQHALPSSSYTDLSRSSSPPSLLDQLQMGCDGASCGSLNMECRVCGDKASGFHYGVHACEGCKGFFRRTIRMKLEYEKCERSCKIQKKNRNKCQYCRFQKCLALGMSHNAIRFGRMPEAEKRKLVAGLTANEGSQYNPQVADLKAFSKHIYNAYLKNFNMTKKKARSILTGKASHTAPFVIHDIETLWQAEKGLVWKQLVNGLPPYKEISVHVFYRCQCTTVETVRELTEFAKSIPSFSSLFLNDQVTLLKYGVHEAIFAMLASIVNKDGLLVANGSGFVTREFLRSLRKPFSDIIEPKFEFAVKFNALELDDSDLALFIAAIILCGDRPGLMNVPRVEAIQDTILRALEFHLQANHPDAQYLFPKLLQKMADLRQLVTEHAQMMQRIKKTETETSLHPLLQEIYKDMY
How it was run: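 Steps: seed PPARd-bla HEK293H cells; incubate 5 h, 37 C, 5% CO2; add compounds in DMSO; incubate, 37 C; add LiveBLAzer B/G FRET substrate; hold 2 h at room temperature; measure fluorescence.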

[12] = qHTS assay to identify small molecule antagonists of the peroxisome proliferator-activated receptor delta (PPARd) signaling pathway - cell viability counter screen (AID 743213); further: nearly all actives have a fitted effect of over 50% in size
How it was run: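 In this counter screen, HEK293H cells carrying a UAS-beta-lactamase reporter are co-treated with test compounds and 300 nM L165041 (final) for 17 h at 37 C; cell viability is quantified by CellTiter-Glo luminescence.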

[13] = qHTS assay to identify small molecule agonists of the farnesoid-X-receptor (FXR) signaling pathway - cell viability counter screen (AID 743218); further: nearly all actives have a fitted effect of over 45% in size
How it was run: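 Cells were seeded, left 5 h at 37 C and 5% CO2, then dosed with compound in DMSO for 16 h. After the beta-lactamase FRET read, CellTiter-Glo was added and luminescence measured 30 min later.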

[14] = qHTS assay to identify small molecule antagonists of the farnesoid-X-receptor (FXR) signaling pathway - cell viability counter screen (AID 743221; active means well fitted cell-killing curve with a large enough effect in the repeat runs, not every such curve was filed as active; further: nearly all actives have a fitted effect of over 50% in size)
How it was run: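 Cytotoxicity is taken from ATP luminescence (CellTiter-Glo, 30 min, room temperature) in FXR-bla HEK 293T cells previously incubated 16 h at 37 C with compound and chenodeoxycholic acid at 50 uM final.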

[15] = target: Vitamin D3 receptor (Homo sapiens) (UniProt P11473); test: qHTS assay to identify small molecule agonists of the vitamin D receptor (VDR) signaling pathway (AID 743222; calls by dose curve)
Vitamin D3 receptor (Homo sapiens), sequence (P11473 whole entry, looked up): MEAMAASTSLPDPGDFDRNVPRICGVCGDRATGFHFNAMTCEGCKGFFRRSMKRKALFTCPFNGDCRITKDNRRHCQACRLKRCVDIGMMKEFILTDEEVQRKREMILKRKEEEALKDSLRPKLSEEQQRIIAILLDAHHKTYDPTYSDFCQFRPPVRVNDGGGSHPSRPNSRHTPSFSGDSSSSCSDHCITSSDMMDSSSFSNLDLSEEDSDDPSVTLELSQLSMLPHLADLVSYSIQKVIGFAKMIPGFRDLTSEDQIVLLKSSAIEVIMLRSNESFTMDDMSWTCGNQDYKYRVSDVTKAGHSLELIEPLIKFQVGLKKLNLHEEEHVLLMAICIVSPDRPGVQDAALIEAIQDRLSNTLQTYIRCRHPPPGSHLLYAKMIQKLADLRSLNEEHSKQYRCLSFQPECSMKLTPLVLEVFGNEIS
How it was run: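 Cells carrying a VDR-driven beta-lactamase reporter are seeded at 2,000 per well and rested 4 h. Compounds in DMSO are added for 16 h at 37C, and FRET substrate fluorescence is measured after 2 h at room temperature.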

[16] = target: Vitamin D3 receptor (Homo sapiens) (UniProt P11473); test: qHTS assay to identify small molecule antagonists of the vitamin D receptor (VDR) signaling pathway (AID 743223; active means well fitted inhibition curve with a large enough effect in the signal ratio in the repeat runs, not every such curve was filed as active; the % refers to the signal ratio)
How it was run: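 Quantitative HTS in VDR-bla reporter cells stimulated with 1alpha,25-dihydroxyvitamin D3, 3 nM final. Compound exposure 16 h, 37C, 5% CO2. Read-out: beta-lactamase FRET substrate fluorescence, 2 h RT.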

[17] = qHTS assay for small molecule agonists of the antioxidant response element (ARE) signaling pathway (AID 743202; active means well fitted activation curve with a large enough effect in the signal ratio in the repeat runs, not every such curve was filed as active; the % refers to the signal ratio)
How it was run: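 Beta-lactamase reporter activity, read as fluorescence intensity, reflects ARE/Nrf2 pathway induction in HepG2 cells after 16 h compound exposure at 37 C; substrate loading was 2 h at room temperature.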

[18] = target: Peroxisome proliferator-activated receptor delta (Homo sapiens) (UniProt Q03181); test: qHTS assay to identify small molecule antagonists of the peroxisome proliferator-activated receptor delta (PPARd) signaling pathway (AID 743215; active means well fitted inhibition curve with a large enough effect in the signal ratio in the repeat runs, not every such curve was filed as active; the % refers to the signal ratio;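 further: cells stimulated with agonist L165041 at 300 nM final during compound exposure; series mostly up to about 62 µM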)
How it was run: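 Cells: HEK293H with a UAS-driven beta-lactamase reporter responsive to PPARd. Compounds were co-added with L165041 (300 nM, final) and incubated 17 h at 37 C before a 2 h room-temperature FRET substrate step and fluorescence reading.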

[19] = target: Bile acid receptor (Homo sapiens) (UniProt Q96RI1); test: qHTS assay to identify small molecule antagonists of the farnesoid-X-receptor (FXR) signaling pathway (AID 743217; active means well fitted inhibition curve with a large enough effect in the signal ratio in the repeat runs, not every such curve was filed as active; the % refers to the signal ratio)
Bile acid receptor (Homo sapiens), sequence (Q96RI1 whole entry, looked up): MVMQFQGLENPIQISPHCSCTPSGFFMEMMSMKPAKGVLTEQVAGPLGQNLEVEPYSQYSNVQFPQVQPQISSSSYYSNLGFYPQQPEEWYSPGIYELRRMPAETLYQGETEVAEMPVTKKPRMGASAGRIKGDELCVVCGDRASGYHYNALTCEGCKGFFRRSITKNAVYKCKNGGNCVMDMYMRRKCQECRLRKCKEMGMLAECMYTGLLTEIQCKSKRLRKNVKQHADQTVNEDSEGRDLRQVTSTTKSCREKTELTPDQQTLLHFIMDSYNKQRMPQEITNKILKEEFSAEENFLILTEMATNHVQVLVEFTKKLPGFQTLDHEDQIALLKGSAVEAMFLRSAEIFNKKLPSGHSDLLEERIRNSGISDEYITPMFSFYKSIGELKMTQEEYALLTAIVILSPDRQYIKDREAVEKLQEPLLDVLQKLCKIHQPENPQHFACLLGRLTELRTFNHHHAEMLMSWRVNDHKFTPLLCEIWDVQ
How it was run: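 Cells carrying a UAS-driven beta-lactamase reporter (GeneBLAzer FXR-UAS-bla HEK 293T) were plated and rested 5 h at 37 °C. Compounds in DMSO were added alongside chenodeoxycholic acid agonist at 50 uM final and left 16 h at 37 °C before FRET substrate readout.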

[20] = target: Bile acid receptor (Homo sapiens) (UniProt Q96RI1); test: qHTS assay to identify small molecule agonists of the farnesoid-X-receptor (FXR) signaling pathway (AID 743220; active means well fitted activation curve with a large enough effect in the signal ratio in the repeat runs, not every such curve was filed as active; the % refers to the signal ratio)
How it was run: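 FXR-UAS-bla HEK 293T cells carrying a UAS-driven beta-lactamase reporter were plated for 5 h at 37C/5% CO2, then exposed to DMSO-dissolved Tox21 10K compounds for 16 h at 37C. A LiveBLAzer B/G FRET substrate was loaded for 2 h at room temperature before fluorescence reading.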
On the % scale 0 is the no-effect control and ±100 the full control effect.

N#CN
inactive: Potency [1] | Potency [2] | Potency [3] | outcome [4] | Potency [5] | Potency [6] | Potency [7] | Potency [8] | Potency [9] | Potency [10] | outcome [11] | Potency [12] | Potency [13] | Potency [14] | outcome [15] | outcome [16]

COc1cc(CCN)cc(OC)c1OC
inactive: Potency [1] | Potency [2] | Potency [3] | outcome [4] | Potency [6] | Potency [17] | Potency [7] | Potency [8] | Potency [9] | Potency [10] | outcome [11] | Potency [12] | Potency [18] | outcome [19] | Potency [13] | outcome [20] | outcome [16]

CC(C)(N)Cc1ccc(Cl)cc1
inactive: Potency [1] | Potency [2] | Potency [3] | outcome [4] | Potency [5] | Potency [6] | Potency [7] | Potency [8] | Potency [10] | outcome [11] | Potency [18] | Potency [13] | Potency [14] | outcome [15]

Clc1cc2c(cc1Cl)Oc1cc(Cl)c(Cl)cc1O2
inactive: activity change, negative = cytotoxicity [1] 1.38% [at 0.342 µM] | viability change, negative = cytotoxic [3] -4.26% [at 0.341 µM] | activation [4] -9.85% [at 0.285 µM] | ratio activity, negative = inhibition [5] -3.27% [at 0.275 µM] | activity change, negative = cytotoxicity [6] 15.5% [at 0.275 µM, co-treated with 50 nM rosiglitazone] | viability change, negative = cytotoxic [7] -8.47% [at 0.338 µM] | activity change, negative = cytotoxicity [8] -11.9% [at 0.275 µM] | activation [9] -0.0962% [at 0.275 µM] | activity change, negative = cytotoxicity [10] -2.8% [at 0.275 µM] | activation [11] 7.23% [at 0.275 µM] | viability change, negative = cytotoxic [12] -3.41% [at 0.278 µM] | ratio activity, negative = inhibition [18] -14.9% [at 0.278 µM] | viability change, negative = cytotoxic [13] -3.37% [at 0.275 µM] | activation [15] 3.98% [at 0.275 µM] | activity change, negative = inhibition [16] -1.31% [at 0.281 µM]
active: Potency [2] 1.1 nM
